Columns and labels:
[1] = target: Sphingosine kinase 1 (Homo sapiens) (UniProt Q9NYA1); conditions: at 1 µM;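 also: mean SPHK1 inhibition value reported from the GSK PKIS kinase panel screen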
[2] = target: T1, Sphingosine kinase 2 (Homo sapiens) (UniProt Q9NRA0); conditions: at 0.1 µM
T1 sequence (whole entry): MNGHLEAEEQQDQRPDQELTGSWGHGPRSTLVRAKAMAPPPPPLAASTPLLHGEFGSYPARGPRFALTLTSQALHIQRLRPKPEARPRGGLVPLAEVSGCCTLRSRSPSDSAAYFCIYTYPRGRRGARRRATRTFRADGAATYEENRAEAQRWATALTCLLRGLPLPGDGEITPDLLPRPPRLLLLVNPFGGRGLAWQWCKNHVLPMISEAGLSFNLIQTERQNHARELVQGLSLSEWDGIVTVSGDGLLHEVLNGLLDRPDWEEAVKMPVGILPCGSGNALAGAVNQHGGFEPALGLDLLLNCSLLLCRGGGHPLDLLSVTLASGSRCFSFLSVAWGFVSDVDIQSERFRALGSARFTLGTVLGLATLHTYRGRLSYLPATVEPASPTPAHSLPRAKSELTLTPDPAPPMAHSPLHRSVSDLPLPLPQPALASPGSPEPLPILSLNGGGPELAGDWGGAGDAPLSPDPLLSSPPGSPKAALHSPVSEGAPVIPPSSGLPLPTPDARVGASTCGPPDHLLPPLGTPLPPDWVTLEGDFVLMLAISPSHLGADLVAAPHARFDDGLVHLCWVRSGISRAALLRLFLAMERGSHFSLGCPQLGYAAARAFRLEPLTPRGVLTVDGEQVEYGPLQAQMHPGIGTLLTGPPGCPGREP

[3] = target: T1, Sphingosine kinase 2 (Homo sapiens); conditions: at 1 µM
[4] = target: Casein kinase II subunit alpha (Homo sapiens) (UniProt P68400); conditions: at 0.1 µM
Casein kinase II subunit alpha (Homo sapiens), sequence (P68400 whole entry, looked up): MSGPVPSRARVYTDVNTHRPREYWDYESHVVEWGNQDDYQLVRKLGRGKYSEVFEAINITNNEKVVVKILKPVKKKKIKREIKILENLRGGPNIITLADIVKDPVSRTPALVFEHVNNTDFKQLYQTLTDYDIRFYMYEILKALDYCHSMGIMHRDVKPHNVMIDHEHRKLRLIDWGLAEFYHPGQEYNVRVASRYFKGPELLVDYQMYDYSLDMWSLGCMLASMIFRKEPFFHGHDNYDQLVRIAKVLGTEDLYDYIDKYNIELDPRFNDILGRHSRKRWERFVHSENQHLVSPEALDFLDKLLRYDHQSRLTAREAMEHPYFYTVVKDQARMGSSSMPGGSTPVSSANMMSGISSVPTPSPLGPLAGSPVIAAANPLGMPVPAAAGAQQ

[5] = target: Casein kinase II subunit alpha (Homo sapiens) (UniProt P68400); conditions: at 1 µM
[6] = target: T2, Inhibitor of nuclear factor kappa-B kinase subunit alpha (Homo sapiens) (UniProt O15111); conditions: at 0.1 µM
T2 sequence (whole entry): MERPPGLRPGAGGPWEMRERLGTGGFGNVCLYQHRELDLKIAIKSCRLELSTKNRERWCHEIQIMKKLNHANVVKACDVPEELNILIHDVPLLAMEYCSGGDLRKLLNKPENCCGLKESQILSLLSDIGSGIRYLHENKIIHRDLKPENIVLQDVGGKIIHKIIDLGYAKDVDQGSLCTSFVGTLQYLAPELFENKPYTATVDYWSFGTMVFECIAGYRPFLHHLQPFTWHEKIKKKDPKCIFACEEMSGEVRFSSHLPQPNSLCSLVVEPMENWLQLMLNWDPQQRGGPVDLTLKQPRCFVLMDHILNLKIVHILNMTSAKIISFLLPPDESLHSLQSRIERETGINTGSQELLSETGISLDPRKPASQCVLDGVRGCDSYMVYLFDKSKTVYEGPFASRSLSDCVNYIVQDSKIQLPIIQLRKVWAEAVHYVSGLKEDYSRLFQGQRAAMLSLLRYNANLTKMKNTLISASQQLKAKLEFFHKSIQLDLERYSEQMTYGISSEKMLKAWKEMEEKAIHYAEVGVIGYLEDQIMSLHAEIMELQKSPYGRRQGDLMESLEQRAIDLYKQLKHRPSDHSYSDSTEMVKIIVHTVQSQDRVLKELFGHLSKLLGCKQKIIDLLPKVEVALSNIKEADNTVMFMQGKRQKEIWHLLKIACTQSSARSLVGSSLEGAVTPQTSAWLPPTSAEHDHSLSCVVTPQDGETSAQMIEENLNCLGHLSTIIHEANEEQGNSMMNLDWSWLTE

[7] = target: T2, Inhibitor of nuclear factor kappa-B kinase subunit alpha (Homo sapiens); conditions: at 1 µM
[8] = target: T3, Inhibitor of nuclear factor kappa-B kinase subunit beta (Homo sapiens) (UniProt O14920); conditions: at 0.1 µM
T3 sequence (whole entry): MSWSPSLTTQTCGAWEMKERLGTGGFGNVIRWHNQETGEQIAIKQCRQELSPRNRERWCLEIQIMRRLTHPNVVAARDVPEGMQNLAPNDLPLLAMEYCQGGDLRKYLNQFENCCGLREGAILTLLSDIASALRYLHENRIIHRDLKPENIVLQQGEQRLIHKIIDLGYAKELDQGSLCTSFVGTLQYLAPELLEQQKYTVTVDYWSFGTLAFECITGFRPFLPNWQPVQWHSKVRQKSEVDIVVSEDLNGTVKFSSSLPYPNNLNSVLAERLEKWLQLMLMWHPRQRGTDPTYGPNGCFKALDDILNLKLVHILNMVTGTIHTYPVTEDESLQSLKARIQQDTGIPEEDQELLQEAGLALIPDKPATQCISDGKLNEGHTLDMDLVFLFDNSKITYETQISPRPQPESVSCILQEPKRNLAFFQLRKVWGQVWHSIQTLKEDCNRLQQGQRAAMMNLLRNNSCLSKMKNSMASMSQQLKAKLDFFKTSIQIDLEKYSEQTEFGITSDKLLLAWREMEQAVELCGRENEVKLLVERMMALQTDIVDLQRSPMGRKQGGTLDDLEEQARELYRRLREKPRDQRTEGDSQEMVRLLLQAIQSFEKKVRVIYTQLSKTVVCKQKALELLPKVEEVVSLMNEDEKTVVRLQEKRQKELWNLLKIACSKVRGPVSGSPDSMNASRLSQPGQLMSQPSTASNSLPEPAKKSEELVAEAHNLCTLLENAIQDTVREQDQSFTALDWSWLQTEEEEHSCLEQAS

[9] = target: T3, Inhibitor of nuclear factor kappa-B kinase subunit beta (Homo sapiens); conditions: at 1 µM
[10] = target: T4, Inhibitor of nuclear factor kappa-B kinase subunit epsilon (Homo sapiens) (UniProt Q14164); conditions: at 0.1 µM
T4 sequence (whole entry): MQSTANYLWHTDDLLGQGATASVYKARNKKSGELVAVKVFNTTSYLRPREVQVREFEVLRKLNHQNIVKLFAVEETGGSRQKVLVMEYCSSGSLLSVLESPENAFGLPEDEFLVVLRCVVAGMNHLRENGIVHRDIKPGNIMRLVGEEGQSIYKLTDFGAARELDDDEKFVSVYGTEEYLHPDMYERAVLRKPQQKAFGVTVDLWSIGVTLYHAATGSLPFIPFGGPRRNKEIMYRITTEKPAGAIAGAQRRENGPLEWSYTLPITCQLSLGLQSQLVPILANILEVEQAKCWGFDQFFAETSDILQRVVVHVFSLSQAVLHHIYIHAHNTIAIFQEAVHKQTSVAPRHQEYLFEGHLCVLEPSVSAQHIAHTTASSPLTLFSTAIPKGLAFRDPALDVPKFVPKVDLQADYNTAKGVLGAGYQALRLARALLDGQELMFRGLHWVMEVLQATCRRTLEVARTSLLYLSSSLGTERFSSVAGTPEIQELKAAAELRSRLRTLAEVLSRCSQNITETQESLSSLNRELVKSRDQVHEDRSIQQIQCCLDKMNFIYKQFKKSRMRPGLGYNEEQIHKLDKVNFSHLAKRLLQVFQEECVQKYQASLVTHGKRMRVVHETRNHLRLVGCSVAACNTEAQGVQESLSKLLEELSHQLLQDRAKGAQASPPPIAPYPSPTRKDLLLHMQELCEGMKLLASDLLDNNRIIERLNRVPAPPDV

[11] = target: T4, Inhibitor of nuclear factor kappa-B kinase subunit epsilon (Homo sapiens); conditions: at 1 µM
[12] = target: T5, Serine/threonine-protein kinase Nek1 (Homo sapiens) (UniProt Q96PY6); conditions: at 0.1 µM
T5 sequence (whole entry): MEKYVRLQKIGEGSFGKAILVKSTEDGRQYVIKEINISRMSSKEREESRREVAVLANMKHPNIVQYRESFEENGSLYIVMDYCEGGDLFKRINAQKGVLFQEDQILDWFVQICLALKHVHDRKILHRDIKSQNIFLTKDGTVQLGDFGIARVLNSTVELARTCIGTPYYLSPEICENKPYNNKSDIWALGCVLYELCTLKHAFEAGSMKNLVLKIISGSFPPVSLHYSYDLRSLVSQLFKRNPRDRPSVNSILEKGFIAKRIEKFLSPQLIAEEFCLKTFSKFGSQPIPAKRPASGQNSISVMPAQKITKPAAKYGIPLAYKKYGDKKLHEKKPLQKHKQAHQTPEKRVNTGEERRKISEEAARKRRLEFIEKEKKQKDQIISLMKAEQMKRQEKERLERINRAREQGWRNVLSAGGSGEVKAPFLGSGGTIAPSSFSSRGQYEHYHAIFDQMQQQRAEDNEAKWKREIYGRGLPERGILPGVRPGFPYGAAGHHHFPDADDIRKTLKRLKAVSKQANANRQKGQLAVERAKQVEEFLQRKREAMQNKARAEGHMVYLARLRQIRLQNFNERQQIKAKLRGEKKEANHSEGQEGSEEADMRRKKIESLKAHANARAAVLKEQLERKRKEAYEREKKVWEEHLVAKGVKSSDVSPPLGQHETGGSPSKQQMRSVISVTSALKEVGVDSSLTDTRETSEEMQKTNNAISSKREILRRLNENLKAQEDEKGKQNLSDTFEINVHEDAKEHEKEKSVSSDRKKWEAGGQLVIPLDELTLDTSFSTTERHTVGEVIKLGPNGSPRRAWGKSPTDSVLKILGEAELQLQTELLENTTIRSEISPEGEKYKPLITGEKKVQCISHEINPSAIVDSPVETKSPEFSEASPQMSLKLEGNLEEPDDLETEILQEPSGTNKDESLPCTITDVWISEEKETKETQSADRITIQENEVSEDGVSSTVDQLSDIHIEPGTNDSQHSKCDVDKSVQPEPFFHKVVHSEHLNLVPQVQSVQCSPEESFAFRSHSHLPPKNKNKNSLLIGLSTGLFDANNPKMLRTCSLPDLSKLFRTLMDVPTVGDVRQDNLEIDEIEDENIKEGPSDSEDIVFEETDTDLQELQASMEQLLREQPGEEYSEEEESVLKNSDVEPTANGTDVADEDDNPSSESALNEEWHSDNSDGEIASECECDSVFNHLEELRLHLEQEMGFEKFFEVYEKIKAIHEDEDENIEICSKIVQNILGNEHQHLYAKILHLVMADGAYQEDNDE

[13] = target: T5, Serine/threonine-protein kinase Nek1 (Homo sapiens); conditions: at 1 µM
[14] = target: T6, Serine/threonine-protein kinase Nek2 (Homo sapiens) (UniProt P51955); conditions: at 0.1 µM
T6 sequence (whole entry): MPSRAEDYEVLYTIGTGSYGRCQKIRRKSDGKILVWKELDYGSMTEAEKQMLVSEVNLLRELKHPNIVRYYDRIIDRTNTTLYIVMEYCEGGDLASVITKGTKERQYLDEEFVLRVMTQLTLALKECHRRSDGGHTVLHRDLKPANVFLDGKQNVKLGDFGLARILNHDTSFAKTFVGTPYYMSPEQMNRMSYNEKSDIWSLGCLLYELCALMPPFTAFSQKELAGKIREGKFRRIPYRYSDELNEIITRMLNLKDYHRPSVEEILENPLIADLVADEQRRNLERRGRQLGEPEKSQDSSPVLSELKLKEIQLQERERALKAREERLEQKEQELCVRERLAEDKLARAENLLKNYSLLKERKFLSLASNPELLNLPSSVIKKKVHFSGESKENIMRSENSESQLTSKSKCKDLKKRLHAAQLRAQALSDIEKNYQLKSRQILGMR

[15] = target: T6, Serine/threonine-protein kinase Nek2 (Homo sapiens); conditions: at 1 µM
[16] = target: Serine/threonine-protein kinase Nek6 (Homo sapiens) (UniProt Q9HC98); conditions: at 0.1 µM
Serine/threonine-protein kinase Nek6 (Homo sapiens), sequence (Q9HC98 whole entry): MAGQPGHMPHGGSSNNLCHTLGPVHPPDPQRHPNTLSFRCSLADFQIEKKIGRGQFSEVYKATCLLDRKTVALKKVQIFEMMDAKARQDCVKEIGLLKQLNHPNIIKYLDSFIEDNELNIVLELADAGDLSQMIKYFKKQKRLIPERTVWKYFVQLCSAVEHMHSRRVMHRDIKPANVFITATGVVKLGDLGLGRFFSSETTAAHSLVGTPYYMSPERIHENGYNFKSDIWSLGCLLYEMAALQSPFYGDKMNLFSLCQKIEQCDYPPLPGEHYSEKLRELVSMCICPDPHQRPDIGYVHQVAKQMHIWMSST

[17] = target: Serine/threonine-protein kinase Nek6 (Homo sapiens) (UniProt Q9HC98); conditions: at 1 µM
[18] = target: Serine/threonine-protein kinase Nek7 (Homo sapiens) (UniProt Q8TDX7); conditions: at 0.1 µM
Serine/threonine-protein kinase Nek7 (Homo sapiens), sequence (Q8TDX7 whole entry, looked up): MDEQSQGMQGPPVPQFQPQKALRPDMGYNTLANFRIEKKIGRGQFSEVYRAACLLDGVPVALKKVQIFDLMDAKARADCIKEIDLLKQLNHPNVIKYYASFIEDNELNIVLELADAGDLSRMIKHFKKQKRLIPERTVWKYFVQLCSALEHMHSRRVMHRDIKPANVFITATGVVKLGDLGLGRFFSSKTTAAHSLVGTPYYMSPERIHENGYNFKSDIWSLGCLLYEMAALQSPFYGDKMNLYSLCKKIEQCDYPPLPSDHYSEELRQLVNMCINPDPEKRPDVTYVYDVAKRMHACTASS

[19] = target: Serine/threonine-protein kinase Nek7 (Homo sapiens) (UniProt Q8TDX7); conditions: at 1 µM
[20] = target: T7, Serine/threonine-protein kinase Nek9 (Homo sapiens) (UniProt Q8TD19); conditions: at 0.1 µM;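 also: reported value is the mean percent inhibition of NEK9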
T7 sequence (whole entry): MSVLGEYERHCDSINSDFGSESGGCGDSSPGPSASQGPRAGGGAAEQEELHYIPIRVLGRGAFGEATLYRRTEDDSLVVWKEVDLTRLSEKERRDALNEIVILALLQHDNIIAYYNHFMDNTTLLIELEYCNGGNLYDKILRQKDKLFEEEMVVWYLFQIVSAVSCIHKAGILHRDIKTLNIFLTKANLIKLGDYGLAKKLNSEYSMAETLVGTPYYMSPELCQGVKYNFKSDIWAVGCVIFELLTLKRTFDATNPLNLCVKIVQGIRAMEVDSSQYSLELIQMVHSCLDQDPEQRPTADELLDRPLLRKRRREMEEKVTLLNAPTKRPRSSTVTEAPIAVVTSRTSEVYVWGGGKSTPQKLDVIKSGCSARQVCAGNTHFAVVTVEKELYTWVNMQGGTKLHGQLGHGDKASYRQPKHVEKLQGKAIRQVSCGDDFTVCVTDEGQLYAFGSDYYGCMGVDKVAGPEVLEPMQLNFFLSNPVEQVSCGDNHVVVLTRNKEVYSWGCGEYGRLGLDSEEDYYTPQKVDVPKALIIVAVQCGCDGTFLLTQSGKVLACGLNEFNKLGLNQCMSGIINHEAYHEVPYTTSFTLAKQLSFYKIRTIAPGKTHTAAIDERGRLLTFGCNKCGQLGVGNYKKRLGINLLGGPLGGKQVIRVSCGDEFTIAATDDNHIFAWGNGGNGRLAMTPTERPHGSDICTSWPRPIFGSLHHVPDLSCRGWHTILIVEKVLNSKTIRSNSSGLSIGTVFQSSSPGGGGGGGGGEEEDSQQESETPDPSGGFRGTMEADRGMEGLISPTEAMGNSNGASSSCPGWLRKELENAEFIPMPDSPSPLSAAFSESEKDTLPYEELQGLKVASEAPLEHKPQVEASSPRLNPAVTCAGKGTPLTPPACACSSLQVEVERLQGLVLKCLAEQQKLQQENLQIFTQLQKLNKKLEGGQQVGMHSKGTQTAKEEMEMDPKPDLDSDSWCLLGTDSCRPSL

Sphingosine kinase 1 (Homo sapiens), sequence (Q9NYA1 whole entry): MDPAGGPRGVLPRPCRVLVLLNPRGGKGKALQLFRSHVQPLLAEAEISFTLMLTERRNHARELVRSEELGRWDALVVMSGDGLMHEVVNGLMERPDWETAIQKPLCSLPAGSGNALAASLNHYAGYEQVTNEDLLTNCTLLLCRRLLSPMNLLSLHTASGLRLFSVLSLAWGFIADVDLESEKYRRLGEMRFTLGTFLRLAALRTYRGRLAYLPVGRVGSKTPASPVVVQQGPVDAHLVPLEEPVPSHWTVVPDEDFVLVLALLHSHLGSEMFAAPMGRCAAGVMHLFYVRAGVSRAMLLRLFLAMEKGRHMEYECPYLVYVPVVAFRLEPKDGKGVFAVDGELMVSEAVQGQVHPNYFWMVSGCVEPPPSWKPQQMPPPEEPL

Question: With COC(=O)Nc1nc2cc(Oc3ccc(NC(=O)Nc4cccc(C(=O)O)c4)cc3)ccc2[nH]1 as the molecule, how does the inhibition [1] read?
Answer: -2.52%

Question: And the inhibition [2]?
Answer: 0.52%

Question: What about the inhibition [3] of the same molecule?
Answer: -0.25%

Question: What about the inhibition [4] of the same molecule?
Answer: 1.52%

Question: And the inhibition [5]?
Answer: 8.32%

Question: And the inhibition [6]?
Answer: 5.47%

Question: And the inhibition [7]?
Answer: -3.86%

Question: And the inhibition [8]?
Answer: 1.26%

Question: And the inhibition [9]?
Answer: 2.79%

Question: And the inhibition [10]?
Answer: 3.11%

Question: What about the inhibition [11] of the same molecule?
Answer: 3.63%

Question: And the inhibition [12]?
Answer: 0.04%

Question: And the inhibition [13]?
Answer: 2.1%

Question: What about the inhibition [14] of the same molecule?
Answer: -0.46%

Question: What about the inhibition [15] of the same molecule?
Answer: -6.05%

Question: And the inhibition [16]?
Answer: -0.14%

Question: What about the inhibition [17] of the same molecule?
Answer: -0.54%

Question: What about the inhibition [18] of the same molecule?
Answer: -2.43%

Question: And the inhibition [19]?
Answer: -0.18%

Question: And the inhibition [20]?
Answer: 3.39%

From ChEMBL document CHEMBL1961873, “Compounds: GSK PKIS; Assays: Nanosyn kinase panel” (2012)
